As usually defined, the inhibition is the drop in the measured response relative to a control, in per cent.

The values that follow come from ChEMBL document CHEMBL1961873, “Compounds: GSK PKIS; Assays: Nanosyn kinase panel” (2012).

For assay [1], the target named is Serine/threonine-protein kinase pim-2 (Homo sapiens) (UniProt Q9P1W9). The note with it: at 1 µM.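 Further: each value is a mean of the inhibition measurements against the kinase.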
Assay [2] has as its target Serine/threonine-protein kinase pim-3 (Homo sapiens) (UniProt Q86V86). The conditions noted are these: at 0.1 µM.
For assay [3] the target is unchanged. The conditions noted are these: at 1 µM.
Assay [4] addresses T1, MAP kinase-activated protein kinase 5 (Homo sapiens) (UniProt Q8IW41).
T1 sequence (whole entry): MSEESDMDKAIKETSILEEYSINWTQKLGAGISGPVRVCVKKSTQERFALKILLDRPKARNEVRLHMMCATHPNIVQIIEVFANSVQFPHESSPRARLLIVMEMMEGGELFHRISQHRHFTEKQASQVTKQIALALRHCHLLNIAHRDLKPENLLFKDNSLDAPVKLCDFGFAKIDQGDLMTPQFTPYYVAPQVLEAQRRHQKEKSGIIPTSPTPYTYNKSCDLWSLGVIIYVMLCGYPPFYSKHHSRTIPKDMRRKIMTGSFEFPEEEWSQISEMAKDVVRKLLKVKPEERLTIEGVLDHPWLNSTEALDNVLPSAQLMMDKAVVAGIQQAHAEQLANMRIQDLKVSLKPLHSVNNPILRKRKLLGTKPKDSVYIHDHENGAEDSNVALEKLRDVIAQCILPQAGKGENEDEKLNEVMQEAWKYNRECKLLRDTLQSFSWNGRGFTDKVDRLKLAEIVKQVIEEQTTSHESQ
The conditions noted are these: at 0.1 µM.

Assay [5] addresses T1, MAP kinase-activated protein kinase 5 (Homo sapiens). The note with it: at 1 µM.
For assay [6], the target named is Serine/threonine-protein kinase SIK1 (Homo sapiens) (UniProt P57059). The note with it: at 0.1 µM.
Serine/threonine-protein kinase SIK1 (Homo sapiens), sequence (P57059 whole entry): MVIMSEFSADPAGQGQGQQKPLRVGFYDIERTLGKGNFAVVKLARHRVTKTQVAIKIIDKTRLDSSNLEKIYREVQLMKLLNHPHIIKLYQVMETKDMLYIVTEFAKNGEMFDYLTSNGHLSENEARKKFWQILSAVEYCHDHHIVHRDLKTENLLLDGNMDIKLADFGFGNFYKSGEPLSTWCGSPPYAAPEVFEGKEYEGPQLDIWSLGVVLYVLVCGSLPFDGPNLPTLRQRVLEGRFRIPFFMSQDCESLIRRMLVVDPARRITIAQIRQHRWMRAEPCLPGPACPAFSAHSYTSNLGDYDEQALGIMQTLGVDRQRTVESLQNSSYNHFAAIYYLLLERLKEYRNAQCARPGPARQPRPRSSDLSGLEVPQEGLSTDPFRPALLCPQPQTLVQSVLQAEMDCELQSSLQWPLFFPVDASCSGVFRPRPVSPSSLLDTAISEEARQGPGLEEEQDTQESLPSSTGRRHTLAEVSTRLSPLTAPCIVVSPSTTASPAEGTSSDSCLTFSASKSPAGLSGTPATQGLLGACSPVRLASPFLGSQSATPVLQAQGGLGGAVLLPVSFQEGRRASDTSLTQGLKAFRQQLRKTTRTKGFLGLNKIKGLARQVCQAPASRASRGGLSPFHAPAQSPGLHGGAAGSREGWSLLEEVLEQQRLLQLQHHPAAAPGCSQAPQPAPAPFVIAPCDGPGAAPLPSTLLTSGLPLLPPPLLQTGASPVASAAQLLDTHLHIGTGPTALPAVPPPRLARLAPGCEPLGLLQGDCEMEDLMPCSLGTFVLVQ
For assay [7] the target is unchanged. The conditions noted are these: at 1 µM.
Assay [8] addresses Serine/threonine-protein kinase SIK2 (Homo sapiens) (UniProt Q9H0K1). The note with it: at 0.1 µM.
For assay [9] the target is unchanged. The conditions noted are these: at 1 µM.
Assay [10] deals with T2, Serine/threonine-protein kinase TBK1 (Homo sapiens) (UniProt Q9UHD2).
T2 sequence (whole entry): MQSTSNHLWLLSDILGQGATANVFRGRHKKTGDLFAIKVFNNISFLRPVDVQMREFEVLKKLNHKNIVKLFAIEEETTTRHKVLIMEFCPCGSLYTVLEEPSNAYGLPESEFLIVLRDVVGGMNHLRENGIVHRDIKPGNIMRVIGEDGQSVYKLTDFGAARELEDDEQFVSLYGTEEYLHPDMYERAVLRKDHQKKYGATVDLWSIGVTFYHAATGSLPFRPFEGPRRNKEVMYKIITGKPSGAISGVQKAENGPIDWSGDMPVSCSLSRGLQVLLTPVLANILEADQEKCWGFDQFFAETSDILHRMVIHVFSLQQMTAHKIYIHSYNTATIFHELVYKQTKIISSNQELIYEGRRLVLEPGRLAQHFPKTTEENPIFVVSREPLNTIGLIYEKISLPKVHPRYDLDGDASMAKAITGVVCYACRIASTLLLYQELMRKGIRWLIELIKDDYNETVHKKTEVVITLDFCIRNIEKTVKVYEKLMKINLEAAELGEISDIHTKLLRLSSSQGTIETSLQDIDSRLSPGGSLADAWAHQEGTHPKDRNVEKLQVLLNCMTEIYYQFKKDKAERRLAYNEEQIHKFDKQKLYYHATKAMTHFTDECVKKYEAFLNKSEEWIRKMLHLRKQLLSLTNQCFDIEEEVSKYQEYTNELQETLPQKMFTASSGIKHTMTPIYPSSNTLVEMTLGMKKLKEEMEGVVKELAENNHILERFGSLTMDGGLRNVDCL
The note with it: at 0.1 µM.

Assay [11] deals with T2, Serine/threonine-protein kinase TBK1 (Homo sapiens). The conditions noted are these: at 1 µM.
The target of assay [12] is T3, Testis-specific serine/threonine-protein kinase 1 (Homo sapiens) (UniProt Q9BXA7).
T3 sequence (whole entry): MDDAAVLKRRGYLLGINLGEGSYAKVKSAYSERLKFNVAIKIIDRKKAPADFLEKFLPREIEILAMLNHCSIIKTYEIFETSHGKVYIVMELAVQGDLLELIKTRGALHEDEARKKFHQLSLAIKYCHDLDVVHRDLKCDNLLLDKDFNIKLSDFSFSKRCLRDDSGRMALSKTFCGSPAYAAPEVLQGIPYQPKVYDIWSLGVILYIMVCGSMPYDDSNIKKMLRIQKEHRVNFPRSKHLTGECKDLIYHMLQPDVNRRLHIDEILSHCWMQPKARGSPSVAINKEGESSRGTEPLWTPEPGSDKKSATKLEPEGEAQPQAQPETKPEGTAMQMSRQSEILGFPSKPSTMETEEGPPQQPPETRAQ
The conditions noted are these: at 0.1 µM.

In assay [13] the target is T3, Testis-specific serine/threonine-protein kinase 1 (Homo sapiens). The note with it: at 1 µM.
In assay [14] the target is T4, Testis-specific serine/threonine-protein kinase 2 (Homo sapiens) (UniProt Q96PF2).
T4 sequence (whole entry): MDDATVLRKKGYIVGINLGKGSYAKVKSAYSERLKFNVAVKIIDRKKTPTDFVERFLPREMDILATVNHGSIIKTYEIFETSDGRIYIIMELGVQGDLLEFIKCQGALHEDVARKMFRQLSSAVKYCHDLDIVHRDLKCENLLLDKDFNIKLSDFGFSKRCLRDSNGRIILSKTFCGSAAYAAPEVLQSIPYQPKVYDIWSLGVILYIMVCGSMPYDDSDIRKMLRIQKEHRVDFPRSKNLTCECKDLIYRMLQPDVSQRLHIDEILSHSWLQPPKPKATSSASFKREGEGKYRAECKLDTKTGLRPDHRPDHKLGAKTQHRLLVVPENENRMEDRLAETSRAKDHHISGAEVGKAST
The conditions noted are these: at 0.1 µM.

Assay [15] concerns the target T4, Testis-specific serine/threonine-protein kinase 2 (Homo sapiens). The note with it: at 1 µM.
In assay [16] the target is Casein kinase I isoform alpha (Homo sapiens) (UniProt P48729). The note with it: at 0.1 µM.
Casein kinase I isoform alpha (Homo sapiens), sequence (P48729 2-337 limits assumed): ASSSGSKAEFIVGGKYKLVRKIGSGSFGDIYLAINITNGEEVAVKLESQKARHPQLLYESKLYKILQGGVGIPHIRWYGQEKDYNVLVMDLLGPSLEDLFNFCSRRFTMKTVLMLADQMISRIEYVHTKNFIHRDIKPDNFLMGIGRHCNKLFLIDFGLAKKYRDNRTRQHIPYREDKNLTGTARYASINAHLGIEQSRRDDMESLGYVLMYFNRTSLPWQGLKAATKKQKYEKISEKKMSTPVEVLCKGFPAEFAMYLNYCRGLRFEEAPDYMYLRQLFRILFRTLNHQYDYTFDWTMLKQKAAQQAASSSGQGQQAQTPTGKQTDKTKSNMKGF
For assay [17] the target is unchanged. The note with it: at 1 µM.
Assay [18] concerns the target Casein kinase I isoform gamma-1 (Homo sapiens) (UniProt Q9HCP0). The note with it: at 0.1 µM.
Assay [19] has the same target. The note with it: at 1 µM.
The target in assay [20] is Casein kinase I isoform gamma-2 (Homo sapiens) (UniProt P78368). The conditions noted are these: at 0.1 µM.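 Further: values are mean inhibition figures reported as part of the GSK PKIS dataset.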
Casein kinase I isoform gamma-2 (Homo sapiens), sequence (P78368 whole entry, looked up, canonical isoform): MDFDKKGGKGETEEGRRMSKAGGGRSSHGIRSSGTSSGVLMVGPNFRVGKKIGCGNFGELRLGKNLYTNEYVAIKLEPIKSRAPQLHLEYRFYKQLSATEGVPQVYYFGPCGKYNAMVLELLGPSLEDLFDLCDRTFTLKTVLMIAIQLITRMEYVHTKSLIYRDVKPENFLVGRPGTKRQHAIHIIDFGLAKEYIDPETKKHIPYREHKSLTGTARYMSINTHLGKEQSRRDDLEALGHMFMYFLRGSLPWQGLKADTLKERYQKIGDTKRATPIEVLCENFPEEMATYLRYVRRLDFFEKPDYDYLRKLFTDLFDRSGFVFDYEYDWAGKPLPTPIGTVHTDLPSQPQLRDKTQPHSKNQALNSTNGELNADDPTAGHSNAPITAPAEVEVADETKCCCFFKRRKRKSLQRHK

Structures are written as SMILES.

Casein kinase I isoform gamma-1 (Homo sapiens), sequence (Q9HCP0 whole entry, looked up, canonical isoform): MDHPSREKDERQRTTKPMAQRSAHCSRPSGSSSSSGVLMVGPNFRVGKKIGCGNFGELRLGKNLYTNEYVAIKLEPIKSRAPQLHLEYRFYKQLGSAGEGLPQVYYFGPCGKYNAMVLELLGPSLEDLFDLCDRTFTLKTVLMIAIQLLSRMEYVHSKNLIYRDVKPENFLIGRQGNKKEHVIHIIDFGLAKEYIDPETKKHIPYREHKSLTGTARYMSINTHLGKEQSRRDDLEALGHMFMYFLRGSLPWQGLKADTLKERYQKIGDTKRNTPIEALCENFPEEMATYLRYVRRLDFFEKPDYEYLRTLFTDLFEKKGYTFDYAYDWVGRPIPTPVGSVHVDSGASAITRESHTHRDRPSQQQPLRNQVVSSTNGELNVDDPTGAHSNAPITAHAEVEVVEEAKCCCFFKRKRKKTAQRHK
Serine/threonine-protein kinase SIK2 (Homo sapiens), sequence (Q9H0K1 whole entry, looked up): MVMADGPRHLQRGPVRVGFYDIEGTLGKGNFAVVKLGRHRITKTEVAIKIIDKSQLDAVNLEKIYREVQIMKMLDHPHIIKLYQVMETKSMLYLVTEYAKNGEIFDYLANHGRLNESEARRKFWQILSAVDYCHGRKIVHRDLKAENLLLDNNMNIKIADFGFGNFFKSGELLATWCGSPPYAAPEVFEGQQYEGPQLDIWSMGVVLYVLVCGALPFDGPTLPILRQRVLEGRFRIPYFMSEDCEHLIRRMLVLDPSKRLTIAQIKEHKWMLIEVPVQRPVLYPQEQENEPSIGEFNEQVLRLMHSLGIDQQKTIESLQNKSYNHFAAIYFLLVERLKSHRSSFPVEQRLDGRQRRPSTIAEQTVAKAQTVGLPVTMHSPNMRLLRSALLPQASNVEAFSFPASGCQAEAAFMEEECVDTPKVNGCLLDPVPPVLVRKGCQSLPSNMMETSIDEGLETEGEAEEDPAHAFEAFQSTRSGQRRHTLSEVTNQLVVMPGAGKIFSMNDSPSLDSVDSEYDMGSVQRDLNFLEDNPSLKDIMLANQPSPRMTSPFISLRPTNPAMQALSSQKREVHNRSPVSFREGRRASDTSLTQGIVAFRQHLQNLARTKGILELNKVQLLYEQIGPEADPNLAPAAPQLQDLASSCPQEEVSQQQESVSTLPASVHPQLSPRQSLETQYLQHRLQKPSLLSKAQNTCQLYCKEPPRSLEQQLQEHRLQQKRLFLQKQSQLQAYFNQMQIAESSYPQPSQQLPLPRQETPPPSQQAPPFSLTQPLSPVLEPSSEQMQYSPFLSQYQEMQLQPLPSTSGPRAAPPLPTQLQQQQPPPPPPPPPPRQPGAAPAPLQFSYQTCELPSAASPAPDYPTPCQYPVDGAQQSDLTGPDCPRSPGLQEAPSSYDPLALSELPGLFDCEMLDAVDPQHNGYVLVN
Serine/threonine-protein kinase pim-2 (Homo sapiens), sequence (Q9P1W9 whole entry, looked up): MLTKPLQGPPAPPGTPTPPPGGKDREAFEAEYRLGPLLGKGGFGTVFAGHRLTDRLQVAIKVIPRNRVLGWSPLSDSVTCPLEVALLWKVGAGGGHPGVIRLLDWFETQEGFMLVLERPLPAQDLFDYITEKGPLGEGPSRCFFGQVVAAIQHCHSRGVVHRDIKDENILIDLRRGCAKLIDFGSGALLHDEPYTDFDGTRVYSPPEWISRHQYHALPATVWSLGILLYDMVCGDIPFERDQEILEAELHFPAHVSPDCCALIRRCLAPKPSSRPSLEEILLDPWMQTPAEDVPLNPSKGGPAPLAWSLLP

As for `COc1cc2ncnc(Nc3ccc(C)c(O)c3)c2cc1OC`, the inhibition is 2.78% in assay [1]; 2.48% in [2]; 4.22% in [3]; 3.96% in assay [4]; 2.36% in [5]; 5.14% in assay [6]. The inhibition was 33.2% in assay [7]; 7.06% in [8]; 18.9% in [9]; 1.88% in assay [10]; 5.95% in assay [11]; 3.91% in assay [12]. Further, the inhibition amounted to 3.21% in assay [13]; 1.77% in assay [14]; 2.03% in assay [15]; 4.56% in assay [16]; 5.91% in [17]; 4.01% in assay [18]. Moreover, the results for the inhibition in [19] and in [20] were 4.87% and 4.2%, respectively.
For the molecule `CCn1c(-c2nonc2N)nc2ccc(F)cc21`, the inhibition was 0.34% in [1]; -0.77% in [2]; 4.99% in assay [3]; 2.78% in assay [4]; 4.45% in assay [5]; 4.96% in assay [6]. In addition, the inhibition in assay [7] was 8.41%; in [8], 7.14%; in assay [9], 12.5%; in assay [10] it was 5.18%; in [11] it was 4.44%; in assay [12] it was 5.02%. Also, the inhibition was determined as 7.33% in assay [13]; 2.94% in assay [14]; 4.64% in [15]; 3.7% in assay [16]; 4.99% in assay [17]; 4.91% in assay [18]. Moreover, the values for the inhibition in [19] and in [20] were 5.86% and 5.17%, respectively.
On to `Cc1cc(O)cc(C)c1/C=C/c1cncc(C(=O)N(C)C)c1`, for which the inhibition is 0.34% in [1]; -1.55% in assay [2]; -0.09% in assay [3]; 0.59% in [4]; -0.52% in assay [5]; 9.45% in [6]. Also, the inhibition in assay [7] stood at 29.4%; in [8], 4.34%; in assay [9] it was 4.27%; in assay [10] it was 1.36%; in assay [11], 4.11%; in [12] it was 4.05%. For the same molecule, the inhibition in assay [13] was 0.84%; in assay [14], 2.08%; in assay [15] it was 0.19%; in assay [16], 1.94%; in assay [17], 3.01%; in [18], 1.26%. The inhibition is 1.95% in assay [19] and 1.03% in assay [20].
With `CS(=O)(=O)CCNCc1nc(-c2ccc3ncnc(Nc4ccc(OCc5cccc(C(F)(F)F)c5)cc4)c3c2)cs1`, the inhibition in [1] was -0.33%; in [2] it was -0.43%; in assay [3], 0.97%; in assay [4] it was 1.44%; in assay [5] it was -0.14%; in assay [6], 4.28%. For the same molecule, the inhibition in [7] turned out to be 0.42%; in [8] it was 1.04%; in assay [9], 2.49%; in assay [10] it was 2.22%; in assay [11], 0.57%; in assay [12], 2.83%. In addition, the inhibition in assay [13] is 2.19%; in [14], 0.45%; in assay [15] it was 0.58%; in [16] it was 0.49%; in assay [17], 4.64%; in assay [18], 1.2%. The results for the inhibition in assay [19] and in assay [20] were 2.03% and 0.96%, respectively.
Regarding `COc1cc(Nc2nccc(-c3cnn4ncccc34)n2)cc(OC)c1`, the inhibition in [1] stood at 6.78%; in assay [2] it was 4.42%; in assay [3], 10.6%; in assay [4], 0.14%; in assay [5], 1.55%; in assay [6], 8.12%. Also, the inhibition in assay [7] amounted to 32.3%; in [8], 3.15%; in [9] it was 39.1%; in [10] it was 3.49%; in assay [11] it was 33.2%; in assay [12], 3.46%. Moreover, the inhibition in [13] is 16.9%; in assay [14], 0.24%; in assay [15], 0.16%; in [16], 11.9%; in assay [17], 45.4%; in assay [18], 2.54%. Also, the values for the inhibition in assay [19] and in assay [20] were 19.9% and 3.83%, respectively.
Take `CC(C)c1ccc2c(c1)NC(=O)/C2=N/Nc1ccc(S(N)(=O)=O)cc1`: the inhibition in [1] worked out at 1.32%; in assay [2], 2.03%; in [3], 3.02%; in assay [4], 0.46%; in assay [5], 0.35%; in [6], 1.04%. Further, the inhibition in assay [7] is 7.02%; in assay [8] it was 2.29%; in assay [9] it was 2.16%; in assay [10], -1%; in assay [11], -0.26%; in [12], -0.2%. Further, the inhibition in assay [13] is 1.24%; in assay [14] it was 0.12%; in assay [15], 0.46%; in assay [16] it was 0.06%; in assay [17] it was 0.18%; in assay [18], 0.11%. Also, the inhibition was 0.56% in assay [19] and 0.63% in assay [20].
In the case of `c1ccc(Cc2nc3ccc(Nc4ncnc5ccccc45)cc3[nH]2)cc1`, the inhibition in assay [1] is 0.02%; in [2], 0.69%; in assay [3] it was 3.67%; in assay [4], 1.42%; in assay [5] it was 1.52%; in assay [6] it was 3.13%. In addition, the inhibition in assay [7] worked out at 5.43%; in assay [8], 2.47%; in assay [9], 7.91%; in [10], 3.57%; in assay [11], 5.54%; in assay [12], 0.97%. The inhibition in [13] is 2.75%; in assay [14] it was -0.59%; in assay [15], 4.11%; in assay [16], 8.25%; in assay [17], 7.49%; in [18] it was 2.6%. For the same molecule, the values for the inhibition in assay [19] and in assay [20] were 6.23% and 2.94%, respectively.
